According to the supplement of paper PMC11417369:
The full ranking holds about 25,000 sequences; the median of “ln(normalized median fluorescence intensity)” is about 9.7, and the highest 2% start at about 11. Many of the other results were omitted from the sample, so the highest values are more common in it than they were.

test system: PfAP2-HC AP2 domain (GST-tagged); test: gcPBM binding intensity (ln(normalized median fluorescence intensity)); higher = stronger DNA binding
Outline: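 Alexa488 anti-GST antibody, scanned at 488 nm, detected GST-tagged P. falciparum DNA-binding domains that had been expressed in E. coli and incubated for 1 h on an Agilent 4 × 180k array. The array carried primer-extended double-stranded 36-bp intergenic genomic probes and negative controls. Binding intensity is the highest Masliner-normalised natural-log median intensity across replicate spots of either orientation of each probe.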

Sequence | gcPBM binding intensity (ln)
GGCATACACAGACACACACACACACCCACATATATA [CACACA_site591] | 11.2
TATCATATATTATATGCACACATGTTTTTCAAGAAT [CACACA_site1892] | 9.74
TACACCCATGGACACACACACACGCATAAAAAAAAA [CACACA_site4933] | 10.7
CTAAAATACAGACACACACACACATATATATATATA [CACACA_site4150] | 11
ATAAATATAGGACACACACACATATTATATATATAT [CACACA_site5658] | 10.5
AAAAAAAACGGACACACACACATACAAAATATATAT [CACACA_site4910] | 10.8
TATATATATATATGTAGTACTCAATATTGTAGATTA [XGTACX_site3856] | 9.64
ATTATCAAAAAAAAAAAAAAAAAAAAAAAAAAAAAA [CACACA_negctrl_site1118] | 8.87
AAAAAACACAGACATACACACAAAAAGGTTATAAAT [CACACA_site4222] | 10.2
CATACATACAAACACACACACATATATATACATACA [CACACA_site852] | 11.4
AAAAAAAAAACAAATACACACGCACCCAAAAAAAAA [CACACA_site8166] | 10.2
AATATTGTATATAATAAACACACAATATTAAAAATA [CACACA_site8262] | 10.1
CACAGACACGGACACACACACATATATATATATATA [CACACA_site5248] | 10.4
CACGCATACGGACACACACACACACCGATATATATA [CACACA_site4521] | 11
CAAAACATTTTATCTACACACATATATAAATAAATA [CACACA_site3220] | 9.77
ATAGTATACAGACACACACACACACCGATATATATA [CACACA_site8511] | 10.7
AAAAAAAAAAAAAAAACACACACATACACCCAAAAA [CACACA_site7910] | 10.5
AAAAAAAAAAAAGAAACACACATATATATATATATA [CACACA_site140] | 9.68
TATTACATACCTTATTGTACAAATTATATATTAAAG [XGTACX_site7334] | 9.54
AAATACCTTATATATACACACTATGTTTTTCTTTTT [CACACA_site4792] | 9.97
AAAAAAAAAAAAAACACACACACACCCATAAATATA [CACACA_site151] | 11.2
TAAGATATAAAAAATGTGCACATTAAAGTATTAATT | 9.86
AATATTATATTTTATTGTACTAATAAAAATATATGC [XGTACX_site5435] | 9.43
TAATTAAAATTATTTATAAATTAGTATATTTCTATA [CACACA_negctrl_site663] | 9.42

Sequence | gcPBM binding intensity (ln)
GTATCAAAAGAATACACACACACATACAGATATATA [CACACA_site5975] | 11.2
AAAAAAAAAAAAAAAACACACATATCTGTATTTATA [CACACA_site5760] | 9.75
ATTTTGTGTAGTGATGCATGTTATATATATATTTGA [TGCATGCA_site422] | 9.83
TTATGTAAAAAAAAAAAAAAAAAAAAAAAAAAAAAA [CACACA_negctrl_site984] | 9.05
TAAGAAATAAATAGTACACACATAGACACAGACACA [CACACA_site4934] | 10.6
AAGAAAAAATGATGAATAGAGATCAAATCTATATAT [TGCATGCA_negctrl_site29] | 9.65
TATCATTTGGTCTTTTACTTTTTCTGTTTTTTTTTT [CACACA_negctrl_site976] | 9.91
ATTATATATGTATGGTGTACTAAGAATATTTTTTTA [XGTACX_site1950] | 9.55
AACAGACAGAAACACACACACATATATATATATATA [CACACA_site3394] | 10.8
AAATATAAAGTGCACACACACAAAAAAAGAAAAAAA [CACACA_site6452] | 10.2
TATAGATACCTATACACACACACACGGACATATATA [CACACA_site7585] | 10.8
AAAATAAAATAAAATACACACATACATACATACAAA [CACACA_site5366] | 10.2
AAAATTTAAAGCATGACACACAATTATATTATGTGC [CACACA_site3435] | 9.76
ATGGATTATACGTGCACACATATATACAAATAAATA [CACACA_site640] | 9.81
AATTGTAAATTGGGCACTTATAAAAATGAACAAATA [CACACA_negctrl_site1583] | 9.71
AAAAAAAAAAAACACACACACACAAATACATACACA [CACACA_site706] | 10.7
TTTAATTCTTATATTTGTACAGATTCATAATTAAAT [XGTACX_site7465] | 9.41
ATATATATTTATATATGTACATATTTTTGTGTATTT [XGTACX_site1183] | 9.93
ATTAAATACATTAACACACACACAAATATGTACATA [CACACA_site7372] | 11
CCTTTAAGCAAAAACACACACACATATATATATATA [CACACA_site348] | 10
GTGTACAAAATATGGTAATAAAGTAGTTACATGAAT [CACACA_negctrl_site1775] | 9.86
AAAAAATAAATAAACATAAATAAATAAATAAATATA [XGTACX_negctrl_site340] | 9.73
TGTATTTATTAATGTACACACATGCGTATGTTCGTT [CACACA_site5892] | 9.96
TAAATCCGCAGGCACACACACATATTAATAAAAAAA [CACACA_site3991] | 10.8
